In PubChem BioAssay (NCI) one finds growth inhibition data, which are given here for 9 compounds.

Each structure is given as a SMILES string. Values joined by “and” are separate entries in the source; they are usually repeats but may differ in a detail not shown here. Equal entries are not always repeated. Compounds without any hit were thinned out: in the full panel of roughly 79,000, 15% have a hit. Values without a mark were called inactive. Active and inactive are the calls of the source. Cut-off read from the data, not from the text of the source: active = growth inhibition above about 70%; inactive = the rest.

Assay [1] can be described thus: NCI Yeast Anticancer Drug Screen. Data for the rad50 strain (AID 155).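 Note: 0% = growth of vehicle-only cultures of the same strain.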 Conditions: S. cerevisiae rad50 strain growth inhibition, stronger effect = higher value. Put shortly:
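Vehicle-treated cultures provide the reference for the growth inhibition reported for compound-exposed, repair-deficient yeast.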

A short description of assay [2]: NCI Yeast Anticancer Drug Screen. Data for the mec2-1 strain (AID 157). Conditions: S. cerevisiae mec2-1 strain, stronger effect = higher value. A digest of the protocol:
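Mutant yeast (mec2-1) grown with compound; growth inhibition relative to vehicle control reported.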

A short description of assay [3]: NCI Yeast Anticancer Drug Screen. Data for the sgs1 mgt1 strain (AID 161).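 Note: 0% = growth of cultures given vehicle only.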 Conditions: S. cerevisiae sgs1 mgt1 strain, stronger effect = higher value. Put shortly:
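Yeast cells carrying a defined DNA-repair defect were exposed to test compounds. Growth inhibition was measured relative to vehicle-treated controls.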

Assay [4] in a line: NCI Yeast Anticancer Drug Screen. Data for the cln2 rad14 strain (AID 165).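 Note: 0% = growth equal to vehicle treated cultures.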 The following applies: S. cerevisiae cln2 rad14 strain, stronger effect = higher value. A digest of the protocol:
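Readout is yeast growth inhibition versus vehicle-treated controls, using a strain with cln2 and rad14 alterations exposed to compound.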

A short description of assay [5]: NCI Yeast Anticancer Drug Screen. Data for the bub3 strain (AID 167). The following applies: S. cerevisiae bub3 mutant strain, stronger effect = higher value. A digest of the protocol: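 Mutant yeast screening strain plus compound; vehicle-treated cultures serve as the 0% inhibition reference.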
A short description of assay [6]: NCI Yeast Anticancer Drug Screen. Data for the mlh1 rad18 strain (AID 175). Conditions: S. cerevisiae mlh1 rad18 strain growth inhibition, stronger effect = higher value. A digest of the protocol:
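Genetically defined yeast (DNA repair-deficient) exposed to compounds; growth inhibition determined relative to vehicle.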

Where [7] appears, read: at 5.0 µM (retest, dose inferred, filed as 0.5).
[8] abbreviates: at 50.0 µM (retest, dose inferred, filed as 5.0).

Turning to `Clc1ccc(CCN2CCOCC2)c(Cl)c1`, the growth inhibition is 4% in assay [1] (setting [7]); 27% in assay [1] (setting [8]); 62.9% in assay [1] (at 50.0 µM); 0% in assay [2] (setting [7]); 16% in assay [2] (setting [8]); 34.1% in assay [2] (at 50.0 µM). Besides, the growth inhibition in assay [3] (setting [7]) was 0%; in assay [3] (setting [8]), 42%; in assay [3] (at 50.0 µM) it was 54.4%; in assay [4] (setting [7]), 31%; in assay [4] (setting [8]) it was 30%; in assay [4] (at 50.0 µM) it was 58.5%. Besides, the growth inhibition in assay [5] (setting [7]) was 23%; in assay [5] (setting [8]), 54%; in assay [5] (at 50.0 µM) it was 34.5%; in assay [6] (setting [7]), 5%; in assay [6] (setting [8]), 55%; in assay [6] (at 50.0 µM), 64.9%.

For `O=C(CCl)c1ccc(O)cc1`, the growth inhibition in assay [1] (setting [7]) was 16%; in assay [1] (setting [8]) it was 96% (active); in assay [1] (at 50.0 µM), 91.5% (active); in assay [2] (setting [7]), 21%; in assay [2] (setting [8]) it was 98% (active); in assay [2] (at 50.0 µM), 98.2% (active). The growth inhibition was 31% in assay [3] (setting [7]); 97% (active) in assay [3] (setting [8]); 97.3% (active) in assay [3] (at 50.0 µM); 7% in assay [4] (setting [7]); 97% (active) in assay [4] (setting [8]); 89.2% (active) in assay [4] (at 50.0 µM). The growth inhibition was 20% in assay [5] (setting [7]); 98% (active) in assay [5] (setting [8]); 96% (active) in assay [5] (at 50.0 µM); 22% in assay [6] (setting [7]); 98% (active) in assay [6] (setting [8]); 97.8% (active) in assay [6] (at 50.0 µM).

As to `COc1c(Br)cc(/C=C(/C)[N+](=O)[O-])cc1Br`, the growth inhibition is 23% in assay [1] (setting [7]); 66% in assay [1] (setting [8]); 91.3% (active) in assay [1] (at 50.0 µM); 12% in assay [2] (setting [7]); 57% in assay [2] (setting [8]); 92.5% (active) in assay [2] (at 50.0 µM). Besides, the growth inhibition was 43% in assay [3] (setting [7]); 74% (active) in assay [3] (setting [8]); 31.8% in assay [3] (at 50.0 µM); 29% in assay [4] (setting [7]); 61% in assay [4] (setting [8]); 71.2% (active) in assay [4] (at 50.0 µM). In addition, the growth inhibition in assay [5] (setting [7]) is 46%; in assay [5] (setting [8]), 79% (active); in assay [5] (at 50.0 µM), 91.8% (active); in assay [6] (setting [7]), 13%; in assay [6] (setting [8]) it was 59%; in assay [6] (at 50.0 µM) it was 82.3% (active).

With `CC1(C)OC2OC3C(CN(CCCl)Cc4ccccc4)OC(c4ccccc4)OC3C2O1` (configuration not stated), the growth inhibition was 5% in assay [1] (setting [7]); 18% in assay [1] (setting [8]); 5.3% in assay [1] (at 50.0 µM); -26% in assay [2] (setting [7]); -4% in assay [2] (setting [8]); 8.75% in assay [2] (at 50.0 µM). For the same compound, the growth inhibition in assay [3] (setting [7]) was -10%; in assay [3] (setting [8]) it was 31%; in assay [3] (at 50.0 µM) it was -0.9%; in assay [4] (setting [7]), -2%; in assay [4] (setting [8]), -1%; in assay [4] (at 50.0 µM) it was 33.8%. Moreover, the growth inhibition in assay [5] (setting [7]) is 0%; in assay [5] (setting [8]), 23%; in assay [5] (at 50.0 µM), -2.9%; in assay [6] (setting [7]), -23%; in assay [6] (setting [8]), 49%; in assay [6] (at 50.0 µM) it was 14.2%.

`CCOP(=S)(OCC)OC(c1ccc(Cl)cc1)c1ccc(Cl)cc1`: the growth inhibition in assay [1] (setting [7]) is 3%; in assay [1] (setting [8]) it was -11%; in assay [1] (at 50.0 µM), 12.8%; in assay [2] (setting [7]), 0%; in assay [2] (setting [8]) it was -7%; in assay [2] (at 50.0 µM) it was 6.2%. Besides, the growth inhibition in assay [3] (setting [7]) is 7%; in assay [3] (setting [8]), -20%; in assay [3] (at 50.0 µM) it was 0.25%; in assay [4] (setting [7]), 6%; in assay [4] (setting [8]) it was -29%; in assay [4] (at 50.0 µM) it was 15.8%. Further, the growth inhibition in assay [5] (setting [7]) is 11%; in assay [5] (setting [8]) it was 18%; in assay [5] (at 50.0 µM), 49.6%; in assay [6] (setting [7]), -1%; in assay [6] (setting [8]), -11%; in assay [6] (at 50.0 µM), 11.6%.

As to `Cc1ccc2c(c1)SP(=S)(c1ccccc1)N2` (configuration not stated), the growth inhibition was 6% in assay [1] (setting [7]); 99% (active) in assay [1] (setting [8]); 99.2% (active) in assay [1] (at 50.0 µM); 4% in assay [2] (setting [7]); 99% (active) in assay [2] (setting [8]); 99.5% (active) in assay [2] (at 50.0 µM). The growth inhibition in assay [3] (setting [7]) was 8%; in assay [3] (setting [8]), 97% (active); in assay [3] (at 50.0 µM), 99.3% (active); in assay [4] (setting [7]) it was 15%; in assay [4] (setting [8]) it was 97% (active); in assay [4] (at 50.0 µM) it was 54.4%. Also, the growth inhibition in assay [5] (setting [7]) is 0%; in assay [5] (setting [8]), 99% (active); in assay [5] (at 50.0 µM) it was 98.8% (active); in assay [6] (setting [7]), 3%; in assay [6] (setting [8]), 99% (active); in assay [6] (at 50.0 µM), 98% (active).

Consider `CCC1(CC)C(=O)[N-]C(=O)[N-]C1=O.[Au+].[Au+].c1ccc([PH+](c2ccccc2)c2ccccc2)cc1.c1ccc([PH+](c2ccccc2)c2ccccc2)cc1`, for which the growth inhibition was 99% (active) in assay [1] (setting [7]); 94% (active) in assay [1] (setting [8]); 1.75% in assay [1] (at 50.0 µM); 99% (active) in assay [2] (setting [7]); 97% (active) in assay [2] (setting [8]); 80.6% (active) in assay [2] (at 50.0 µM). Besides, the growth inhibition in assay [3] (setting [7]) was 99% (active); in assay [3] (setting [8]) it was 96% (active); in assay [3] (at 50.0 µM), -4.5%; in assay [4] (setting [7]) it was 95% (active); in assay [4] (setting [8]), 96% (active); in assay [4] (at 50.0 µM) it was 35.1%. Besides, the growth inhibition was 99% (active) in assay [5] (setting [7]); 90% (active) in assay [5] (setting [8]); 2.2% in assay [5] (at 50.0 µM); 98% (active) in assay [6] (setting [7]); 96% (active) in assay [6] (setting [8]); 4.65% in assay [6] (at 50.0 µM).

For `CC1=CCC2(C)C3CCC4(C)C(O)CCC4C3CCC2(C)C1` (configuration not stated), the growth inhibition in assay [1] (setting [7]) was -17%; in assay [1] (setting [8]), 90% (active); in assay [1] (at 50.0 µM) it was 70.8% (active); in assay [2] (setting [7]), -17%; in assay [2] (setting [8]), 95% (active); in assay [2] (at 50.0 µM), 11.9%. For the same compound, the growth inhibition in assay [3] (setting [7]) is -6%; in assay [3] (setting [8]), 97% (active); in assay [3] (at 50.0 µM), 63.8%; in assay [4] (setting [7]), -6%; in assay [4] (setting [8]) it was 83% (active); in assay [4] (at 50.0 µM) it was 9.1%. Moreover, the growth inhibition was -25% in assay [5] (setting [7]); 94% (active) in assay [5] (setting [8]); 39.5% in assay [5] (at 50.0 µM); -10% in assay [6] (setting [7]); 96% (active) in assay [6] (setting [8]); 58.6% in assay [6] (at 50.0 µM).

For `N#CC(C#N)=Cc1cc(Cl)ccc1O`, the growth inhibition in assay [1] (setting [7]) is 11%; in assay [1] (setting [8]), 79% (active); in assay [1] (at 50.0 µM) it was 56% and 4.55%; in assay [2] (setting [7]), -14%; in assay [2] (setting [8]), 44%; in assay [2] (at 50.0 µM), 45.5% and 17.9%. The growth inhibition in assay [3] (setting [7]) was 2%; in assay [3] (setting [8]) it was 58%; in assay [3] (at 50.0 µM), 46% and 65.7%; in assay [4] (setting [7]), 4%; in assay [4] (setting [8]), 30%; in assay [4] (at 50.0 µM), 40.7% and -4.9%. Moreover, the growth inhibition in assay [5] (setting [7]) is 31%; in assay [5] (setting [8]) it was 64%; in assay [5] (at 50.0 µM) it was 20.7% and 2.2%; in assay [6] (setting [7]), 8%; in assay [6] (setting [8]), 71% (active); in assay [6] (at 50.0 µM), 65.8% and 39.8%.
